From PubChem
Shown are actives, neighbours in structure and some others; about 1.6% of the full set was active somewhere.
HBB splice mod – qHTS Assay for Modulators of Hemoglobin Beta Chain Splicing; HBB splicing reporter cell assay, activation; EGFP reporter with mutant IVS2-654 intron; response scale: normalised to 500 nM splice-correcting PNA; Potency, µM (highest dose often 46.1 µM), for the others: at the top dose activation, actives largely listed as activators; 0.06% of 65,000 active; also: potency is read from the fitted curve at half-maximal effect; 0% is about no effect
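Compounds were applied for 2 days to HeLa EGFP-654 cells, 500/well in Optimem with 2% FCS. The reporter's EGFP is disrupted by mis-splicing of beta-globin intron IVS2-654. Readout: summed well GFP fluorescence from 488 nm laser scanning; reference was 500 nM antisense […] 654 PNA.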
Imprint erasure – qHTS Assay for Compounds that Induce Erasure of Genomic Imprints. mouse ES Peg3-LacZ reporter, beta-gal luminescence, 40 h. Potency, µM (titrated, usually from 60.7 µM), for inactives: top-dose activity change, positive = activation, most hits filed as activators. 0.02% of 110,000 active. AID 1948, 2009; also: potency is read from the fitted curve at half-maximal effect
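Imprint erasure is scored as LacZ activity from the silenced maternal Peg3 allele in feeder-free female ES cells cultured 40 h with LIF. Luminescence is normalized to in-plate negative controls and fitted to the Hill equation.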
p53ts 39C kill – qHTS Screen for Compounds that Selectively Target Cancer Cells with p53 Mutations: Cytotoxicity of p53ts Cells at the Nonpermissive Temperature. H1299-p53A138V viability at 39C, ATP luminescence, 24 h. 1.5% of 130,000 active. Potency, µM (top dose mostly 46.1 µM), for inactives: at the highest dose activity change, negative = cell killing, most hits filed as cytotoxic; also: potency is read from the fitted curve at half-maximal effect; % is scaled to controls: 0 for no effect and ±100 for the full control effect; nearly all actives have a fitted effect of over 55% in size
Ub-GFP proteasome – Ubiquitin-GFP Assay | Ubiquitin-GFP reporter cells, proteasome inhibition, GFP fluorescence; response scale: untreated = 0%, 10 µM MG-132 = 100% | Potency, µM (top dose mostly 45.9 µM), for inactives: at the top dose activation (GFP accumulation), actives largely listed as activators | 67,000 tested, under 10 active | AID 526, 2006; active = well fitted activation curve with a large enough effect, not every such curve was filed as active; inconclusive = small, poorly fitted or top-dose-only effect, or another doubt; inactive = no such curve, though single readings can be large or run the other way; also: potency is read from the fitted curve at half-maximal effect
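Proteasome blockade was scored as a rise in GFP-expressing U2OS cells carrying a ubiquitin(G76V)-GFP construct, imaged after 4 hr compound treatment at 37 °C across a 46 uM–2.9 nM series.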
p53ts 32C tox – qHTS Screen for Compounds that Selectively Target Cancer Cells with p53 Mutations: Cytotoxicity of p53ts Cells at the Permissive Temperature | H1299-p53A138V at 32C, ATP luminescence viability, 24 h | Potency, µM (doses to about 46.1 µM), for inactives: at the top dose activity change, negative = cytotoxicity, hits mostly cytotoxic | 0.93% of 130,000 active | AID 924, 2007;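 also: potency is read from the fitted curve at half-maximal effect; 0% = DMSO and -100% = full killing by reference compound; nearly all actives have a fitted effect of over 55% in size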
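ATP-content luminescence (ATPlite) read-out after 24 h compound exposure at 32C in H1299-p53A138V cells (600/well). Tested up to 46 uM. Normalized to DMSO (0%) and 100 uM tamoxifen (100% killing); Hill-fit AC50.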
GFP derepression – qHTS Assay for Epigenetic Modulators. mouse C127i GFP locus derepression, cytometry, 30 h. Potency, µM (doses to about 46.1 µM), for the others: at the highest dose GFP derepression (activation). 0.09% of 68,000 active. AID 597, 2007; also: % of control where 0% means no effect
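Derepression screen: silenced CMV-GFP reporter in murine C127i cells, 30 h compound incubation at 37 C, washed cells imaged by laser-scanning cytometer to enumerate GFP-expressing objects of 20 to 120 um.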
* = called active by the depositor; [ ] = another dose, or the depositor's remark. Unless noted, calls follow the shape of the dose curve; as a rule, active = well fitted curve in the direction sought with a large enough effect; inconclusive = small, poorly fitted or top-dose-only effect, or another doubt; inactive = no such curve, though single readings can be large; an effect the other way counts as inactive or inconclusive.

`COc1ccccc1CNC(=O)Cn1ncc2c(C)n(Cc3ccccc3Cl)c(C)c2c1=O` gave Imprint erasure 2%[10.9 µM], p53ts 39C kill inconclusive and p53ts 32C tox -3%.
For NC(=O)c1cc2nc(-c3ccco3)cc(C(F)(F)F)n2n1 the results were p53ts 39C kill -14% and p53ts 32C tox -4%.
For CSc1nc2c(sc3ccccc32)c(=O)n1Cc1ccc(C)cc1 the results were Imprint erasure -15%[10.9 µM], p53ts 39C kill -17% and p53ts 32C tox -6%.
For Cc1ccc(Cn2c(CO)cnc2SCC(=O)Nc2ccc(C)c(Cl)c2)cc1 the results were Imprint erasure -11%[10.9 µM], p53ts 39C kill 13µM* and p53ts 32C tox -2%.
`Cc1ccc(NC(=O)COC(=O)c2ccc3c(c2)NC(=O)C2CCCN32)cc1C` (stereo not given) gave HBB splice mod 0%[57.5 µM], Imprint erasure -5%, p53ts 39C kill -6%, Ub-GFP proteasome -4%, p53ts 32C tox 7% and GFP derepression -2%.
Screening Cc1cccc(N2CCN(C(=O)CN3C(=O)COc4ccc(S(=O)(=O)N5CCCC5)cc43)CC2)c1C returned Imprint erasure -13%[10.9 µM], p53ts 39C kill -15% and p53ts 32C tox 2%.
COc1ccc2oc(=O)c(-c3nc4ccc(C)cc4[nH]3)cc2c1 was read as Imprint erasure -17%[10.9 µM], p53ts 39C kill inconclusive and p53ts 32C tox -15%.
Screening CCCCN(CCCNC(=O)c1cc(Nc2cccc(SC)c2)nc2ccccc12)Cc1ccccc1 returned Imprint erasure -31%[10.9 µM], p53ts 39C kill 4.5µM* and p53ts 32C tox -16%.
`Cc1ccc(-c2nc3n(n2)Cc2ccccc2-3)cc1` gave p53ts 39C kill 6.3µM* and p53ts 32C tox 8.9µM*.
`O=C(O)c1cc(-c2cccs2)nc2cc3c(cc12)OCCO3` gave HBB splice mod -1%, Imprint erasure -13%, p53ts 39C kill 10µM*, Ub-GFP proteasome 17% and p53ts 32C tox inconclusive.
O=C(O)CCn1cnc2c(=S)nc[nH]c21 was read as HBB splice mod 4%[9.22 µM], Imprint erasure 0%[10.9 µM], p53ts 39C kill 11%[9.22 µM], Ub-GFP proteasome -9%[9.17 µM], p53ts 32C tox -4%[9.22 µM] and GFP derepression -2%[9.22 µM].
Screening CCCCN1C(=O)C(O)(CC(=O)c2ccc(C(C)(C)C)cc2)c2ccccc21 (stereo not given) returned Imprint erasure -12%[10.9 µM], p53ts 39C kill 13µM* and p53ts 32C tox inconclusive.
For Cc1ccc2c(c1)C(=O)C(=O)N2Cc1ccc(OC(C)C)cc1 the results were Imprint erasure -26%[10.9 µM], p53ts 39C kill 16µM* and p53ts 32C tox inconclusive.
`O=c1[nH]c2ccc(S(=O)(=O)N3CCN(C4CCCCC4)CC3)cc2[nH]c1=O` gave HBB splice mod 0%, Imprint erasure -1%, p53ts 39C kill -7%, Ub-GFP proteasome 26%, p53ts 32C tox -3% and GFP derepression -3%.
Cc1occc1-c1nc(-c2ccccn2)no1 was read as HBB splice mod -1%, Imprint erasure -92%, p53ts 39C kill 13µM*, Ub-GFP proteasome 17%, p53ts 32C tox 10µM* and GFP derepression 4%.
For CCCNC(=O)c1ccc2c(c1)nc1n2CCCCC1 the results were Imprint erasure -48%[10.9 µM], p53ts 39C kill 6.3µM* and p53ts 32C tox 13µM*.
Screening O=C(Nc1nnc2n1CCS2)c1ccc(F)cc1F returned Imprint erasure -24%[10.9 µM], p53ts 39C kill -24% and p53ts 32C tox 0%.
CCCOc1ccc(CC2C(=O)Nc3ccc(Br)cc32)cc1 (stereo not given) was read as Imprint erasure -6%[10.9 µM], p53ts 39C kill 20µM* and p53ts 32C tox inconclusive.
For c1cncc(-c2nnc(-c3cccs3)o2)c1 the results were HBB splice mod 0%[57.5 µM], Imprint erasure -47%, p53ts 39C kill 4%, Ub-GFP proteasome -7%, p53ts 32C tox -2% and GFP derepression 0%.
COc1ccc(C)cc1NC(=O)CSc1nnnn1Cc1ccccc1 was read as HBB splice mod -3%, Imprint erasure -16%, p53ts 39C kill -6%, Ub-GFP proteasome 8%, p53ts 32C tox 0% and GFP derepression -1%.
For CCCCOc1ccc(C(=O)O)cc1 the results were HBB splice mod -2%, Imprint erasure -37%, p53ts 39C kill 12%, Ub-GFP proteasome -1%, p53ts 32C tox 4% and GFP derepression -3%.
For COc1ccccc1-c1nc2cc3ccccc3cc2nc1-c1ccccc1OC the results were p53ts 39C kill -8%.
Screening CCc1ccc(OCc2nc(-c3ccccn3)no2)c(Br)c1 returned HBB splice mod -1%, Imprint erasure -77%, p53ts 39C kill 10µM*, Ub-GFP proteasome 3%, p53ts 32C tox 16µM* and GFP derepression -3%.
Screening Cc1cc(C)nc(SCc2nnc(SCC(=O)Nc3ccc(C)c(C)c3)n2Cc2ccco2)n1 returned Imprint erasure -16%, p53ts 39C kill 38%, Ub-GFP proteasome 0%, p53ts 32C tox 13% and GFP derepression -2%.
Screening CCc1ccc(-n2nnc(-c3nsc(NC(=O)c4ccccc4Cl)n3)c2C)cc1 returned Imprint erasure -5%[10.9 µM], p53ts 39C kill -26% and p53ts 32C tox -1%.
Cc1cc(C)cc(NS(=O)(=O)c2ccc3[nH]cc(C(=O)NCc4ccco4)c(=O)c3c2)c1 was read as HBB splice mod -2%, Imprint erasure -26%, p53ts 39C kill 2µM*, Ub-GFP proteasome 3%, p53ts 32C tox inconclusive and GFP derepression -1%.
`CC(C)Cn1c(/C=C/c2ccc(F)cc2)nc2ccccc21` gave Imprint erasure -9%[10.9 µM], p53ts 39C kill 10µM* and p53ts 32C tox 13µM*.
CCOc1ccccc1N1CC(c2nc3ccccc3n2CCCCOc2cc(C)ccc2C)CC1=O (stereo not given) was read as Imprint erasure -8%[10.9 µM], p53ts 39C kill inconclusive and p53ts 32C tox inconclusive.
For Cc1ccc2oc(-c3ccc(NC(=O)CCC(=O)O)cc3)nc2c1 the results were Imprint erasure -18%[10.9 µM], p53ts 39C kill 16µM* and p53ts 32C tox inconclusive.
